Here are results for 37 compounds from PubChem BioAssay (NCATS).

Values joined by “and” are separate entries in the source; they are usually repeats but may differ in a detail not shown here. Identical values can stand only once. Inconclusive results are not listed.

This experiment in a line: qHTS Assay for Lipid Storage Modulators (AID 1519). Particulars: Drosophila S3 cells, BODIPY lipid droplet/cell ratio, laser cytometry; measured here: lipid channel max response; cells loaded with oleic acid. Summed up:
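Cells seeded at 5,000 per well were treated with compounds over a concentration series and loaded with oleic acid (400 uM, as added). Lipid droplet fluorescence (488 nm excitation, 500-530 nm channel) was read by laser-scanning cytometry and normalized to 20 uM Triacsin C.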
In general terms: qHTS replaces the single test concentration by a dilution series.
In the case of `O=C(O)/C(=C/c1c(C(=O)O)[nH]c2cc(Cl)cc(Cl)c12)c1ccccc1`, the max response is -9.3%.

Turning to `CC1=C(/C=C/C(C)=C/C=C/C(C)=C\C(=O)O)C(C)(C)CCC1`, the max response stood at 13.6%.

`O=C(O)CCC(=O)N1CCCC1C(=O)O` (configuration not stated): the max response amounted to 27.9%.

Regarding `N=C(N)c1ccccc1`, the max response was 1.79%.

Regarding `Cc1nc(N=Nc2ccc(S(=O)(=O)O)cc2S(=O)(=O)O)c(COP(=O)(O)O)c(C=O)c1O`, the max response was -3.14% and 17.5%.

As to `N=S(=O)(O)Cc1noc2ccccc12`, the max response came to 20%.

Turning to `O=[N+]([O-])c1cccc2cn[nH]c12`, the max response is 36.8%.

Take `C[C@@H](NCCc1ccc(O)cc1)[C@@H](O)c1ccc(O)cc1`: the max response is -23.8%.

As for `CC[N+](CC)(CC)CC(=O)Nc1c(C)cccc1C`, the max response came to 2.48%.

Take `O=C(O)c1cc2cc(F)ccc2[nH]1`: the max response was 24.2% and 29.2%.

In the case of `O=C(O)C1=CCCNC1`, the max response was 19.5% and 15.3% and -4.32%.

As to `CNc1cc(NS(=O)(=O)c2ccc(N)cc2)nc(NC)n1`, the max response is -14.3%.

Consider `CN1C2CCC1CC(OC(c1ccccc1)c1ccccc1)C2` (configuration not stated), for which the max response is -8.59%.

For the compound `NC/C=C\C(=O)O`, the max response was -6.79% and 26.6%.

As to `CN1CCN(c2nc3cc(C(F)(F)F)ccc3n3cccc23)CC1`, the max response is 20.6%.

In the case of `CCSC(=N)N`, the max response is 15.2% and -3.11% and -5.48%.

Consider `Nc1ccc(-c2nc3ccc(-c4nc5ccc(N)cc5[nH]4)cc3[nH]2)cc1`, for which the max response was -26.6%.

As to `O=C(O)c1cccnc1C(=O)O`, the max response came out at 12.5%.

Consider `c1ccc(CN2CCC3(CCCc4ccccc43)CC2)cc1`, for which the max response was -39.4%.

Turning to `Oc1cc2c(cc1O)C(c1ccccc1)CNCC2` (configuration not stated), the max response was 16.2% and -20.2%.

For `CCCC[C@@]1(C2CCCC2)Cc2cc(OCC(=O)O)c(Cl)c(Cl)c2C1=O`, the max response was -27%.

As to `NS(=O)(=O)c1cccc2c1c([N+](=O)[O-])cc1nc(O)c(O)nc12`, the max response is -22.6% and 7.26%.

`Cc1nc(N=Nc2ccc(C(=O)O)cc2)c(COP(=O)(O)O)c(C=O)c1O`: the max response is -20.3%.

For the compound `N[C@@H](CCC(=O)N[C@H](CSN=O)C(=O)NCC(=O)O)C(=O)O`, the max response is -19.6%.

Regarding `CCCCCCC/C=C\CCCCCCCCC(=O)O`, the max response was -10.7%.

With `NCCCCN=C(N)N`, the max response came to 23.5%.

Consider `Cc1cc2c(cc1Cl)N(C(=O)Nc1ccnc3ccccc13)CC2`, for which the max response amounted to 64%.

As for `CC(=O)NNC(=O)N1Cc2ccccc2Oc2ccc(Cl)cc21`, the max response was 4.04% and 30.3%.

Take `CC1CCN(CC[C@H]2CCCN2S(=O)(=O)c2cccc(O)c2)CC1`: the max response is 15.3% and -11.1%.

On to `CCCCCCCCCCCCCCC[C@H](O)[C@H](N)CO`, for which the max response is -95.1%.

For `Cn1c(=O)[nH]c2ncn(C)c2c1=O`, the max response stood at 12.8%.

For the compound `CCC(=O)N1CCN(C(=O)c2ccccc2)CC1`, the max response was -7.51%.

For `O=c1[nH]ccc2c(O)cccc12`, the max response was -29.5%.

As for `O=c1onc2n1-c1cc(Br)ccc1OC2`, the max response came to 68.1%.

With `CSC(=N)N`, the max response was determined as 52.9%.

On to `COc1cc(/C=C(\C#N)C(=O)c2ccc(O)c(O)c2)cc(I)c1O`, for which the max response was 26.2%.

Turning to `O=C(O)C1=CCCN(CCON=C(c2ccccc2)c2ccccc2)C1`, the max response is -9.11% and 11.8%.
